The text below walks through data of PubChem BioAssay AID1085 (Emory University Molecular Libraries Screening Center, 2008).

Screen size: about 220,000 compounds; about 930 (0.42%) were called active. Rule as the data show it: active = inhibition above about 50%; inactive = the rest. For the sample, actives were picked, then their nearest neighbours and some compounds at random.

Sequence of Glycoprotein 42 (Epstein-Barr virus (strain AG876)) (Q1HVG2 whole entry, looked up): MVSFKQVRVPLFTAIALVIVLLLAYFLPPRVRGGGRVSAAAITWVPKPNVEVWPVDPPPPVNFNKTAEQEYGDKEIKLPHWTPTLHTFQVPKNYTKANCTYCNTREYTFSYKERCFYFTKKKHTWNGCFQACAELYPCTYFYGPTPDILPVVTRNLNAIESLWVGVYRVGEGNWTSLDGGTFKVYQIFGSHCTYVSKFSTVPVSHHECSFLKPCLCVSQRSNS

This experiment has as its target Glycoprotein 42 (Epstein-Barr virus (strain AG876)) (UniProt Q1HVG2). In words: Epstein-Barr virus gp42 inhibitors, primary screen, biochemical, uHTS, fluorescence polarization (AID 1085). The following applies: Fluorescence polarization binding assay, mP read-out; stronger effect = higher value; tested at 21.74 µM. (In fluorescence polarisation assays a small probe gives low polarisation when free and higher when bound to something large.)
The term inhibition denotes the relative decrease from the control value, in per cent. As for `CCOC(=O)c1sc(=S)n(-c2cccc(OC)c2)c1N`, the inhibition was -17.2% (inactive).
`CN(C)c1ccc(Nc2c3c4c(cccc4n(C)c2=O)C(=O)c2ccccc2-3)cc1`: the inhibition was 51.7% (active).
In the case of `CCOC(=O)N1CC=C2C(C#N)=C(N)C(C#N)(C#N)[C@H](c3cccs3)[C@H]2C1`, the inhibition is 6.62% (inactive).
`CCc1nnc(NC(=O)Cc2cccs2)s1`: the inhibition was 15.8% (inactive).
On to `Brc1ccc(C2=CC(c3ccco3)n3ncnc3N2)cc1` (stereo not drawn), for which the inhibition is 105% (active).
The figure for `CN1CCc2nc(SC(C(=O)O)c3ccccc3)c(C#N)c(-c3cccs3)c2C1` (stereo not drawn) is 6.93% (inactive); for `O=C(N/N=C/c1ccc(OCc2ccccc2)cc1)c1ccc(O)cc1` it is -4.07% (inactive); for `COc1ccc2nc(N3CCCC(O)C3)c(C#N)cc2c1` (stereo not drawn) it is 46.9% (inactive).
The figure for `O=C(NCc1ccccn1)c1ccc2nc(-c3ccco3)c(-c3ccco3)nc2c1` is 33.5% (inactive).
With `Cc1cc(N2CCN(S(=O)(=O)c3ccc(C)c(C)c3)CC2)c2ccccc2n1`, the inhibition is 12.3% (inactive).
The figure for `CCOC(=O)Nc1ccccc1N1C(=O)c2ccccc2C1=O` is -16.9% (inactive); for `CC[N+]1(CC)CC2=Cc3ccccc3CC2C1` (stereo not drawn) it is -0.55% (inactive).
As for `Cc1cnc(C(=O)OCC(=O)NCCCc2ccccc2)cn1`, the inhibition is -8.79% (inactive).
Consider `COc1ccc(C2C=C(c3ccc(Br)cc3)Nc3nc(NS(C)(=O)=O)nn32)cc1` (stereo not drawn), for which the inhibition is 80.6% (active).
Turning to `COC(=O)CCCC1=CC2=CC(=O)C(C)(OC(=O)c3cccs3)C(=O)C2=CN1CC1CC1` (stereo not drawn), the inhibition was 0.53% (inactive).
The figure for `CSCC[C@H](NC(=O)NC1CCCC1)C(=O)O` is -16.3% (inactive); for `Cc1cccn2c(=O)c(/C=C3\SC(=S)N(CC(C)C)C3=O)c(NCCCOC(C)C)nc12` it is 137% (active).
`O=C(N/N=C/c1ccco1)c1csc2c1CCCC2`: the inhibition is -15.1% (inactive).
The figure for `C/C(=N/NC(=O)CN1CCN(S(=O)(=O)c2ccc(Br)cc2)CC1)c1ccncc1` is -10.4% (inactive).
The figure for `COc1ccccc1NC(=O)CCSc1nnc(-c2ccc(O)cc2)o1` is 16.2% (inactive).
The figure for `COc1ccc(N(CCC#N)S(=O)(=O)c2ccc(Cl)cc2)cc1` is -7.41% (inactive); for `C=CCn1c(CSc2nc3ccccc3s2)nnc1SCC(=O)NCc1ccco1` it is 50.6% (active); for `COC(=O)C1=C(C)Nc2ncnn2C1c1ccco1` (stereo not drawn) it is 6.95% (inactive).
Turning to `COc1ccc(N2CCN(C(=O)/C(C#N)=C/c3ccccc3)CC2)cc1`, the inhibition is -19% (inactive).
With `COC(=O)c1sccc1NN1C(=O)c2ccccc2C1=O`, the inhibition is -6.24% (inactive).
The figure for `CCN(CC)C(=O)Oc1ccc(Br)cc1C(=O)Nc1ccc(F)c(Cl)c1` is -10.6% (inactive).
As to `COc1ccc(-c2nc(CS(=O)CC(=O)N3CCc4ccccc4C3)c(C)o2)cc1` (stereo not drawn), the inhibition is -1.18% (inactive).
The figure for `CCOC(=O)c1cc2n(c1N)-c1ccccc1C2=O` is 157% (active); for `Cc1cccc(NC(=S)NC23CN4CN(CN(C4)C2)C3)c1` it is -1.99% (inactive).
The figure for `Cc1nn(-c2cc(Cl)ccc2N)c(=O)c2ccccc12` is -22.9% (inactive); for `N#C/C(=C\C1=C(N2CCOCC2)C(=C\c2ccccc2)/CC1)C(=O)Nc1ccccc1F` it is 154% (active).
On to `Brc1ccc(-c2csc(N/N=C/c3cccnc3)n2)cc1`, for which the inhibition is 2.77% (inactive).
For the molecule `Cc1no[n+]([O-])c1COc1ccccc1/C=C1\NC(=S)NC1=O`, the inhibition is -22.4% (inactive).
For the molecule `COc1ccc(/C=N/NC(=O)CNC(=O)c2ccc(S(=O)(=O)N3CCCC3)cc2)c(OC)c1`, the inhibition was -7.62% (inactive).
The figure for `O=c1c2cc3c(=O)n(CC4CCCO4)c(=O)c3cc2c(=O)n1CC1CCCO1` (stereo not drawn) is -9.61% (inactive).
The figure for `Cc1cc(SCC(=O)NCCN2C(=O)CSC2=O)nc2ccccc12` is -6.4% (inactive); for `O=C(Nc1nnc(Cc2ccccc2)s1)c1cnccn1` it is 58.2% (active); for `CCNC(=O)CC1C(=O)N(c2ccc(OC)cc2)C(=S)N1CCc1ccncc1` (stereo not drawn) it is -17.4% (inactive).
The figure for `O=C(c1[nH]ncc1-c1ccc(Cl)cc1)C1CO1` (stereo not drawn) is -0.17% (inactive); for `Nc1[nH]c(=S)nc2nc(-c3ccccc3)c(-c3ccccc3)nc12` it is -1.95% (inactive); for `COc1ccc(/C=N/n2c(C)cc(C)cc2=O)cc1` it is 1.02% (inactive).
`CCOc1ccc2nc(NCCNS(=O)(=O)c3ccccc3)c(C#N)cc2c1`: the inhibition was -8.9% (inactive).
For the molecule `COc1ccc(C2=CC(c3cccc(OC)c3)n3nnnc3N2)cc1` (stereo not drawn), the inhibition is -13.3% (inactive).
The figure for `CC1=CC(=C(C#N)c2nc3ccccc3s2)C=C(C)N1c1ccc(F)cc1F` is 176% (active).
With `O=C(NC1CC1)C1=C[C@H](c2c[nH]c3ccccc23)C[C@H](OCc2ccc(CO)cc2)O1`, the inhibition was -3.29% (inactive).
Consider `CCOc1ccc(N2CC(C(=O)N/N=C/c3sccc3C)CC2=O)cc1` (stereo not drawn), for which the inhibition was -24% (inactive).
The figure for `COc1ccc(OCC(=O)NN2Cc3ccccc3C2=N)cc1` is -18.4% (inactive); for `Cc1ccc(C(=O)COC(=O)CCCC(=O)NC2CCCCC2)cc1[N+](=O)[O-]` it is 4.86% (inactive).
Take `COc1ccc(N2C(=O)c3cccc4cccc(c34)C2=O)nn1`: the inhibition is 15.4% (inactive).
The figure for `COc1ncnc2c1N=C1CC(C)(C)CC(N)=C1S2` is 81.4% (active).
The figure for `CCN(CC)c1ccc2c(Nc3ccccc3)c(C=O)c(=O)oc2c1` is -27.9% (inactive); for `c1ccc(-c2oc3ncnc(N4CCOCC4)c3c2-c2ccccc2)cc1` it is 0.89% (inactive).
`NC1=NC(=O)C2(COC(c3ccccc3Cl)OC2)S1` (stereo not drawn): the inhibition is -11.7% (inactive).
As for `O=C(N/N=C/c1ccc([N+](=O)[O-])cc1)c1c[nH]c2ccccc12`, the inhibition is -12.7% (inactive).
The figure for `CCOC(=O)N/N=C1\CC(C)S(=O)(=O)c2ccc(Cl)cc21` (stereo not drawn) is 0.18% (inactive).
`COC(=O)CSc1nccc(-c2cccs2)n1`: the inhibition is -13.3% (inactive).
Consider `Cc1cs/c(=N\N=C\c2ccc(O)cc2)n1Cc1ccco1`, for which the inhibition was 8.07% (inactive).
The figure for `N#C/C(=C\c1ccccc1C(F)(F)F)C(=O)Nc1ccccc1F` is -19.9% (inactive).
